Test results from PubChem BioAssay AID529 (NMMLSC, 2006).
The whole screen tested about 24,000 compounds, of which about 50 (0.2%) were called active. About 9% were inconclusive and are not listed. This is one part of a sample in which actives are shown more often than they occur.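 How the source made its calls: active means inhibition above 50%; inconclusive means compound itself fluorescent, judged against control cell fluorescence; inactive means the rest.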

Biological target: Integrin alpha-4 (Homo sapiens) (UniProt P13612)
Sequence (P13612 whole entry, looked up): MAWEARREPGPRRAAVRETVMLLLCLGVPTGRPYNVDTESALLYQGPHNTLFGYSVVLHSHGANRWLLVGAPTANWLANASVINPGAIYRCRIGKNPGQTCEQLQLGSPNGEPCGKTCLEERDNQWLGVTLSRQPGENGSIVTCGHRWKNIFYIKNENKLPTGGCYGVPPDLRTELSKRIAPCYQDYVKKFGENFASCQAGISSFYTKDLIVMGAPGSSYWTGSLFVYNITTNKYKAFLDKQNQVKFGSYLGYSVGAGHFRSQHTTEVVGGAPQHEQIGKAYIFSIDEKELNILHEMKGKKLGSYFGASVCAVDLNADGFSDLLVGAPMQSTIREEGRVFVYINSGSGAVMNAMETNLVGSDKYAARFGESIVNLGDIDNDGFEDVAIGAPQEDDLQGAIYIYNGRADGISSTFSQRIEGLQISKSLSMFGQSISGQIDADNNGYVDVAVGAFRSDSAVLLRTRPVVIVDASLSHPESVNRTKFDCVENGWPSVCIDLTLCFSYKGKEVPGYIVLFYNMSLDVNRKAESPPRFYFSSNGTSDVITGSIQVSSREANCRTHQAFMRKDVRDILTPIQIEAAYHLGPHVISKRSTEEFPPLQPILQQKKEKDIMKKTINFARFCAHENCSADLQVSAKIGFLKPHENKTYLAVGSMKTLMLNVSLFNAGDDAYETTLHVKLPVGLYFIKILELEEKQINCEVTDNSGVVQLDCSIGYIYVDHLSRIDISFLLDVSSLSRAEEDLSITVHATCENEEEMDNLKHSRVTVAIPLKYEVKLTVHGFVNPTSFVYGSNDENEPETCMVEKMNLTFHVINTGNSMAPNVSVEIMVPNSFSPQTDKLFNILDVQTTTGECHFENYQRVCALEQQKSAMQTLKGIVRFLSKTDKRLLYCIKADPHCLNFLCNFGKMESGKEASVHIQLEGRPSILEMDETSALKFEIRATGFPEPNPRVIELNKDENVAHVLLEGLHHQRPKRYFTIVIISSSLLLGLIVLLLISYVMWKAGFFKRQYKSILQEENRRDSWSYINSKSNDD
Assay: inhibitors of LDV-FITC binding to Mn2+-activated VLA-4, primary screen, Jurkat cells (AID 529);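 further: 0% = Mn2+ stimulated cells lacking compound and 100% = ligand binding without Mn2+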
Details: LDV-FITC binding with Mn2+, flow cytometry, hits give high values, 100% = Mn2+-driven binding gain fully reversed, screened at 10 µM (by protocol)

inhibition, inactive:
O=S1(=O)CCN2C(=N1)SC1=C2CCN(Cc2ccccc2)C1 4%
Cc1ccc(C2CC(=O)NC(SCC(=O)OCc3ccccc3)=C2C#N)o1 (configuration not stated) -24%
CCOC(=O)c1sc(=S)n(-c2cccc(OC)c2)c1N -4%
Cc1cc(=O)n2nc(N3CCCC(C(=O)N4CCN(C)CC4)C3)sc2n1 (configuration not stated) -12.3%
O=C(NC(=O)c1ccc(Cl)c(Cl)c1)OC1CCS(=O)(=O)C1 (configuration not stated) -4%
CCOC(=O)N1CCC(NC(=O)CN2C(=O)COc3ccc(C(C)(C)C)cc32)CC1 7%
CCOC(=O)c1ccn(-c2nc(-c3ccco3)cc(C(F)(F)F)n2)n1 -5%
CCOC(=O)c1oc2ccccc2c1NC(=O)c1cccs1 17%
CCOc1c(OC)cc(C2C(C#N)=C(N)Oc3n[nH]c(-c4ccncc4)c32)cc1OC (configuration not stated) -15%
CN1C(=O)c2ccccc2C(C(=O)NCCCN2CCCC2)C1c1c[nH]c2ccccc12 (configuration not stated) 17%
CCCOc1ccc(C2c3c(oc4cc(C)c(C)cc4c3=O)C(=O)N2CCCN2CCOCC2)cc1 (configuration not stated) 1%
CC(C)(C)c1ccc(C(=O)NCCC(=O)NCc2ccco2)cc1 -4%
COc1ccc(S(=O)(=O)NC(CC(=O)NCc2ccccc2OC)c2ccco2)cc1 (configuration not stated) 3%
CCn1cc(C(=O)NCC2CCCO2)c(=O)c2cc(S(=O)(=O)N3CCCCC3)ccc21 (configuration not stated) 20%
CCOC(=O)C1(c2ccccc2)NC(c2ccc(N(C)C)cc2)C2C(=O)N(C)C(=O)C21 (configuration not stated) -13%
COC(=O)c1ccc2c(=O)n(CC3CCCO3)c(=S)[nH]c2c1 (configuration not stated) -11%
COc1cccc(C(CC(=O)NCCN2CCOCC2)NS(=O)(=O)c2ccc(C)cc2)c1OC (configuration not stated) -2%
Cc1ccc(-n2nc3c(c2NC(=O)c2ccc4c(c2)OCO4)CSC3)c(C)c1 13%
O=C(CN1CCN(CC(=O)Nc2ccc3c(c2)OCO3)CC1)Nc1ccc(F)cc1 14%
CCN(CC)CCNC(=O)Cn1cnc2sc(C)c(S(=O)(=O)N3CCOCC3)c2c1=O 0%
O=C(NC1(C(F)(F)F)N=C2SCCN2C1=O)c1ccco1 (configuration not stated) -21%
Cc1c(C(=O)Nc2ccccc2Cl)oc2ccc(S(=O)(=O)N3CCC4(CC3)OCCO4)cc12 -8%
CCn1c(=O)cc(SCC(=O)NCc2ccc3c(c2)OCO3)c2ccccc21 5%
O=S(=O)(NCc1ccccc1Cl)c1cnc[nH]1 -2%
Cc1ccc(-c2nc(CS(=O)CC(=O)NC3CCCC3)c(C)o2)cc1 (configuration not stated) -15%
O=C(CN1C(=O)CCS(=O)(=O)c2ccccc21)NCc1ccc(F)cc1 -3%
O=C(CCn1c(=O)oc2ccccc21)Nc1ccon1 -16%
CCOC(=O)C1CCN(C(=O)CSc2cc(=O)n(C)c3ccccc23)CC1 -2%
CCOCCCN1C(=O)CN(C2CCCCC2)C(=O)C1c1ccc(OCC)c(OC)c1 (configuration not stated) 7%
C=C1c2cc(CC)ccc2NC(=O)N1c1ccc(C)cc1 -2%
OCCNCCCCOc1ccccc1F -13.5%
CCN(CC)S(=O)(=O)c1ccc2[nH]cc(C(=O)NCCc3ccccc3)c(=O)c2c1 2%
O=C(CN1CCOCC1)Nc1c2c(nc3c1CCC3)CCC2 -12%
COc1cc2c(cc1OC)C(c1ccc(C)o1)CC(=O)N2 (configuration not stated) 3%
CC1=NCCN1S(=O)(=O)c1ccc(Br)c(C)c1 -21.5%
O=C(CSc1nc2ncccc2[nH]1)Nc1ccc2c(c1)OCCO2 -23%
COc1ccccc1N1CCN(Cc2nnnn2CCc2ccccc2)CC1 -8%
Cc1nc2nc(SCC(=O)NCc3ccco3)nn2c(C)c1Cc1ccccc1 -12.3%
CCOC(=O)N1CCC(NC(=O)c2cnn3ccccc23)CC1 2.5%
CCCCC(CC)C(=O)Nc1ccc(Cl)cn1 (configuration not stated) -17.5%
Cc1cc(NC(=O)CSCc2nc(-c3cccc(Cl)c3)oc2C)no1 5%
CCOC(=O)c1cccc(NC(=O)CCc2c(C)nc3ncnn3c2C)c1 10%
